This note sets out measurements from PubChem BioAssay (Tox21).

SMILES strings stand for the structures. Values joined by “and” are separate entries in the source; they are usually repeats but may differ in a detail not shown here. Equal entries are not always repeated. Results filed as inconclusive are left out. The source holds several records for some structures; these can differ, active in one and inactive in another. Active and inactive are the calls of the source. Unless noted, calls come from the whole dose curve.

Assay [1] in a line: Nuclear factor erythroid 2-related factor 2/antioxidant responsive element (Nrf2/ARE) small molecule agonists: qHTS cell viability counter screen in human keratinocytes (AID 1919968; active = well fitted curve in the direction sought with a large enough effect in the repeat runs; an effect the other way counts as inactive or inconclusive; note: nearly all actives have a fitted effect of over 55% in size; note: potency is the fitted concentration of half-maximal effect). In short, it runs like this: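 Viability counter-screen: KeratinoSens reporter cells, DMSO-delivered compounds, 23 h at 37 C, CellTiter-Fluor fluorescence.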
For orientation: Quantitative high-throughput screening tests each substance at several concentrations.

Assay [2] in a line: Nuclear factor erythroid 2-related factor 2/antioxidant responsive element (Nrf2/ARE) small molecule agonists: luciferase reporter gene qHTS assay in human keratinocytes (AID 1919969). Note: nearly all actives have a fitted effect of over 35% in size. Note: potency is the fitted concentration of half-maximal effect.
Assay [3] has as its target Gonadotropin-releasing hormone receptor (Homo sapiens) (UniProt P30968). Kind of assay: Human gonadotropin-releasing hormone receptor (GnRHR) small molecule agonists, calcium flux assay in GnRHR-HEK293 cells (AID 1920063). Note: nearly all actives have a fitted effect of over 35% in size. In short, it runs like this: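 Tox21-format agonist screen using human GnRHR-expressing HEK293 cells and a fluorescent calcium dye; kinetic 3-min fluorescence reading after compound addition, 15-point concentration series run in triplicate.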
On the technique in general: Calcium flux is commonly read through the fluorescence of an indicator in the cells.

Assay [4] addresses KiSS-1 receptor (Homo sapiens) (UniProt Q969F8). Kind of assay: Human kisspeptin (KISS1R) small molecule agonists, calcium flux assay in KISS1R-HEK293 cells (AID 1920064; active = well fitted curve in the direction sought with a large enough effect in the repeat runs; an effect the other way counts as inactive or inconclusive). In short, it runs like this: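 Intracellular calcium mobilization in KISS1R-HEK293 cells was recorded by fluorescence (Ex/Em 480/540) for 3 min following compound addition to cells pre-loaded 1 h with calcium dye.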

Assay [5] is described as follows: G protein-coupled receptor (GPCR) small molecule agonists, calcium flux assay: HEK293 wild type cell line counter screen (AID 1920065). A digest of the protocol: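 In this agonist-mode screen, ATP is the positive control and DMSO the vehicle. Cells grow 18 h before a 1 h dye incubation at 37 C; signal is taken at Ex/Em 480/540 over 3 min.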
Assay [6] is described as follows: p53 small molecule agonists, cell-based qHTS assay with human liver microsomes (AID 1963577). In short, it runs like this: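 Compounds act here after metabolic activation: human liver microsomes and NADPH, both at 0.5 mg/mL final, were co-added to p53RE-bla cells. Incubation ran 16 h at 37 C, followed by LiveBLAzer detection.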
Assay [7] is described as follows: p53 small molecule agonists, cell-based qHTS assay with rat liver microsomes (AID 1963578). In short, it runs like this: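 Read-out is beta-lactamase reporter fluorescence (LiveBLAzer, 2 h, room temperature, dark) in p53RE-bla cells treated 16 h at 37 C with compound, rat liver microsomes and NADPH, both 0.5 mg/mL final.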
The nature of assay [8]: p53 small molecule agonists, cell-based qHTS assay with human liver microsomes: qHTS cell viability counter screen (AID 1963579). Note: nearly all actives have a fitted effect of over 45% in size. In short, it runs like this: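 Cells carrying the p53 response-element beta-lactamase reporter are treated for 16 h at 37 C with test compounds in the presence of human liver microsomes and NADPH (both 0.5 mg/mL final); ATP-based CellTiter-Glo luminescence then reports viability.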

Assay [9] in a line: p53 small molecule agonists, cell-based qHTS assay with rat liver microsomes: qHTS cell viability counter screen (AID 1963580). Note: nearly all actives have a fitted effect of over 45% in size. A digest of the protocol:
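Intracellular ATP, by CellTiter-Glo luminescence, defines viability. HCT-116 p53RE-bla cells, 4,000 per well, were compound-treated in the presence of rat liver microsomes and NADPH for 16 h at 37 C.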

Assay [10] in a line: p53 small molecule agonists, cell-based qHTS assay: qHTS cell viability counter screen (AID 1963581). Note: nearly all actives have a fitted effect of over 45% in size. A digest of the protocol:
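Compounds are pinned onto HCT-116 p53RE-bla cells and left 16 h at 37 C. Following the reporter FRET read, ATP is quantified by CellTiter-Glo luminescence after 30 min at room temperature.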

Assay [11] in a line: p53 small molecule agonists, cell-based qHTS assay (AID 1963582; active = well fitted activation curve with a large enough effect in the signal ratio in the repeat runs, not every such curve was filed as active; the % refers to the signal ratio). In short, it runs like this:
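Agonist activity was scored from beta-lactamase FRET fluorescence in p53RE-bla cells treated 16 h at 37 C with compounds in DMSO, substrate incubation being 2 h at room temperature.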

Assay [12] has as its target 5-hydroxytryptamine receptor 2A (Homo sapiens) (UniProt P28223). Kind of assay: 5-hydroxytryptamine receptor 2A (HTR2A) small molecule antagonists, cell-based qHTS assay (AID 1963586). Note: nearly all actives have a fitted effect of over 45% in size. In short, it runs like this: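 Antagonist-mode intracellular calcium assay: DOI (4 nM) added after 5 min compound pre-incubation at room temperature to dye-loaded HTR2A-CHO cells. Fluorescence followed for 3 min, sampled every second.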

For assay [13] the target is unchanged. The assay can be described thus: 5-hydroxytryptamine receptor 2A (HTR2A) small molecule agonists, cell-based qHTS assay (AID 1963587). Note: nearly all actives have a fitted effect of over 30% in size. In short, it runs like this:
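Kinetic calcium-flux fluorescence (2 min, 1 sec intervals) after compound addition in agonist mode. HTR2A-CHO cells were cultured 18 h, then dye-loaded 1 h at 37 C.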

Assay [14] addresses Muscarinic acetylcholine receptor M1 (Homo sapiens) (UniProt P11229). The assay can be described thus: Cholinergic receptor muscarinic 1 (CHRM1) small molecule antagonists, cell-based qHTS assay (AID 1963588). Note: nearly all actives have a fitted effect of over 40% in size. Note: potency is the fitted concentration of half-maximal effect. In short, it runs like this:
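CHRM1-CHO calcium-flux assay, antagonist mode. Cells were seeded 18 h, dye-loaded 1 h at 37 C and given compound for 5 min at RT, then acetylcholine was added at 50nM. FDSS fluorescence was read 3 min; 15 concentrations, three runs.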

The target is the same in assay [15]. The assay can be described thus: Cholinergic receptor muscarinic 1 (CHRM1) small molecule agonists, cell-based qHTS assay (AID 1963589). Note: nearly all actives have a fitted effect of over 35% in size. In short, it runs like this:
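Stable CHRM1-CHO cells (human receptor) were incubated 18 h, dye-loaded for 1 h at 37 C and exposed to test compounds for agonist activity, with calcium-dependent fluorescence followed kinetically.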

Assay [16] in a line: cAMP Responsive Elements (CRE) small molecule agonists, cell-based qHTS assay (AID 1963590). A digest of the protocol: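 FRET-based beta-lactamase readout (LiveBLAzer B/G, 2 h RT) quantified CRE activation in HEK 293T CRE-bla cells after 3 h treatment with DMSO-dissolved compounds.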
Assay [17] is described as follows: cAMP Responsive Elements (CRE) small molecule antagonists, cell-based qHTS assay (AID 1963591; active = well fitted inhibition curve with a large enough effect in the signal ratio in the repeat runs, not every such curve was filed as active; the % refers to the signal ratio). A digest of the protocol: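 qHTS in CRE-bla HEK 293T cells: compound in DMSO, then 0.25 uM NKH477 (final), 3 h at 37 °C/5% CO2; beta-lactamase FRET read-out after 2 h substrate incubation.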
Assay [18] concerns the target Beta-2 adrenergic receptor (Homo sapiens) (UniProt P07550). Kind of assay: Adrenergic beta2 receptor (ADRB2) small molecule antagonists, cell-based qHTS assay (AID 1963592). Note: series mostly up to about 92 µM; nearly all actives have a fitted effect of over 50% in size. A digest of the protocol:
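Cells (CHO, stable ADRB2 overexpression) incubated 18-20hr at 37C; compounds added from DMSO; agonist mix (1nM isoproterenol, 100uM IBMX, 25uM Ro-20-1724) added; 0.5hr RT; d2-cAMP and anti-cAMP-cryptate added; 1hr RT; 665/615 nm read.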

Assay [19] has as its target D(2) dopamine receptor (Homo sapiens) (UniProt P14416). Kind of assay: Dopamine D2 receptor (DRD2) small molecule agonists, cell-based qHTS assay (AID 1963594). Note: nearly all actives have a fitted effect of over 35% in size. A digest of the protocol: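 cAMP accumulation in DRD2-HEK293 cells measured by HTRF after 1 h detection; compounds added 10 min before NKH477 (200nM […]) forskolin-analogue stimulation, 30 min at room temperature, with Ro20-1724 present at 0.1 mM final.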

Assay [20] shares this target. Kind of assay: Dopamine D2 receptor (DRD2) small molecule antagonists, cell-based qHTS assay (AID 1963595; active = well fitted inhibition curve with a large enough effect in the signal ratio in the repeat runs, with a control signal flat; the % refers to the signal ratio). A digest of the protocol:
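Antagonism was scored as restored cAMP in HEK293-DRD2 cells. These cells were stimulated with 200 nM NKH477 and 12 nM quinpirole for 30 min at room temperature, in the presence of 0.1 mM Ro20-1724.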

5-hydroxytryptamine receptor 2A (Homo sapiens), sequence (P28223 whole entry, looked up): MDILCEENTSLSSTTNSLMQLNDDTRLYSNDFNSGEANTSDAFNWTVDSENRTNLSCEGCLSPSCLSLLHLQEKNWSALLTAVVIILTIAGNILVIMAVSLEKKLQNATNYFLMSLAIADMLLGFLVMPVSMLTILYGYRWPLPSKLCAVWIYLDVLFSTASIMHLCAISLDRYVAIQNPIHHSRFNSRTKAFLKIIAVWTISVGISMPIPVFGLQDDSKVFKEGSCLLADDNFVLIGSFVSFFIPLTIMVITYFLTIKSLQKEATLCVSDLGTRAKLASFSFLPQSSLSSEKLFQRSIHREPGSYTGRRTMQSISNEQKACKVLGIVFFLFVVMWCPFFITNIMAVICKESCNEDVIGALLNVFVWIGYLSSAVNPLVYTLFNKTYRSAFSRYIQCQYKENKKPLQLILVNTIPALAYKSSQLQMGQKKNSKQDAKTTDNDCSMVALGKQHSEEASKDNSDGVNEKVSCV
Muscarinic acetylcholine receptor M1 (Homo sapiens), sequence (P11229 whole entry, looked up): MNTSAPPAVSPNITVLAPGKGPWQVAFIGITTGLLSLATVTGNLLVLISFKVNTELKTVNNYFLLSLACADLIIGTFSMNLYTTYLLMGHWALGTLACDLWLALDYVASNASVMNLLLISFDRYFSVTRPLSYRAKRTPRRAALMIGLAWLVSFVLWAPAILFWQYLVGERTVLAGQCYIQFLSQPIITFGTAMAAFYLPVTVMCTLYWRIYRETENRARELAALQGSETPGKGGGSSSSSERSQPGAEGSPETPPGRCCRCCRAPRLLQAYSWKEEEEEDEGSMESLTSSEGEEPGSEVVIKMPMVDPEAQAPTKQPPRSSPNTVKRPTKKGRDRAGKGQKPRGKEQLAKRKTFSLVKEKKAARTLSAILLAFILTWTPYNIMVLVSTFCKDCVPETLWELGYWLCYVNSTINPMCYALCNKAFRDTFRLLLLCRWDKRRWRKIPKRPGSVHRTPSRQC
D(2) dopamine receptor (Homo sapiens), sequence (P14416 whole entry, looked up): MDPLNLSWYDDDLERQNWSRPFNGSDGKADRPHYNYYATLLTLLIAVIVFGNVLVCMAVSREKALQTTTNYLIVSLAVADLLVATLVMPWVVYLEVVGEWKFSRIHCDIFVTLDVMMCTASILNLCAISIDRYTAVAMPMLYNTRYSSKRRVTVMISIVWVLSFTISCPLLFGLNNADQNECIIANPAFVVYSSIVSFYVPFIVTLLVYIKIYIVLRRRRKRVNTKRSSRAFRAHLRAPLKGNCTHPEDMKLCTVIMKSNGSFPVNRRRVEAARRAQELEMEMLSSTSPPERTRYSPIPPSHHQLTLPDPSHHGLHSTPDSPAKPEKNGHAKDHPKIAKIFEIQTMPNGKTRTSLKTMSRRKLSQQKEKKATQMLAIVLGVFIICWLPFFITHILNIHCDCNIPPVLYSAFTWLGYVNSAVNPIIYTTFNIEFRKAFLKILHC
KiSS-1 receptor (Homo sapiens), sequence (Q969F8 whole entry, looked up): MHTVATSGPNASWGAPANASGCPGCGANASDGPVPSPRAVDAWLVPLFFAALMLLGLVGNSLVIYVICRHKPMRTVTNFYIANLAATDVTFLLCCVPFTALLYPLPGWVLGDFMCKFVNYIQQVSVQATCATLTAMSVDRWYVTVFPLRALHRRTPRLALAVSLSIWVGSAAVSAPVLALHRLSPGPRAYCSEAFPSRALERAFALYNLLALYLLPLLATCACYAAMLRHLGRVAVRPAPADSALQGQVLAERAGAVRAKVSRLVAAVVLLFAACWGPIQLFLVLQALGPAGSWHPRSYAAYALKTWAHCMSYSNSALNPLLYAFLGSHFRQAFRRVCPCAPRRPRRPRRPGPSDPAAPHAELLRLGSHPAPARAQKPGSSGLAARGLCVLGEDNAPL
Beta-2 adrenergic receptor (Homo sapiens), sequence (P07550 whole entry, looked up): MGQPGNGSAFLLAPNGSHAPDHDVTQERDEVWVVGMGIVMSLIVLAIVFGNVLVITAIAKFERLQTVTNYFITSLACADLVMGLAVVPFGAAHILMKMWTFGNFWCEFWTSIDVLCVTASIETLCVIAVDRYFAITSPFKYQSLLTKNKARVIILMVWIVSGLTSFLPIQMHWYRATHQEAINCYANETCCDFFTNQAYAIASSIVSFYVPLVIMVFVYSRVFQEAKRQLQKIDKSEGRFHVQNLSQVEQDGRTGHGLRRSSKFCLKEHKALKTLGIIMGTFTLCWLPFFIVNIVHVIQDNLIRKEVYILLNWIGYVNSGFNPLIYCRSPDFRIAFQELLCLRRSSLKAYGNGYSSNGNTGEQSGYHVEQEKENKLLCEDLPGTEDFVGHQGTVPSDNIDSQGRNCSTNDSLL
Gonadotropin-releasing hormone receptor (Homo sapiens), sequence (P30968 whole entry, looked up): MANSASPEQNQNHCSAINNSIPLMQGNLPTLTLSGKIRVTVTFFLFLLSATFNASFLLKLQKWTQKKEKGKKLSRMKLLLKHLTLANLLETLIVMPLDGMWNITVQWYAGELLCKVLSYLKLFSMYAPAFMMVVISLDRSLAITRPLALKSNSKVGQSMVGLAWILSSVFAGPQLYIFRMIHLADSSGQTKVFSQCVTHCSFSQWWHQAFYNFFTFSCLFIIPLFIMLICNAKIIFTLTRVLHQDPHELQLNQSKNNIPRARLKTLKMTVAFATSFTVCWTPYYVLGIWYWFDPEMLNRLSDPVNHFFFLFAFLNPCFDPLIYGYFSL

With `CC(C)CCCCCCCOC(=O)CCCCC(=O)OCCCCCCCC(C)C`, the Potency result in [1], in assay [2], in [3], in assay [4], in assay [5] and in assay [6] was “inactive” throughout. The Potency result in [7], in assay [8], in assay [9], in assay [10], in [11] and in assay [12] was “inactive” throughout. The Potency result in assay [13], in assay [14], in assay [15], in assay [16], in [17] and in assay [18] was “inactive” throughout. In addition, the Potency result in [19] and in [20] was “inactive” each time.
Take `C=C(C#N)C(=O)OCC`: the Potency result in [1], in [3], in [4], in [5], in assay [6] and in assay [7] was “inactive” each time. Also, the Potency result in [8], in assay [9], in assay [10], in assay [11], in [12] and in assay [13] was “inactive” throughout. The Potency result in assay [14], in assay [15], in assay [16], in [17], in assay [18] and in assay [20] was “inactive” each time. The Potency result in assay [2] is “inactive and 68.6 µM (active)”.
With `O=C1OC(c2ccc(O)cc2)(c2ccc(O)cc2)c2ccccc21`, the Potency in assay [1] was 48.2 µM (active) and inactive; in [2], 24.2 µM (active) and inactive. In addition, the Potency entry in assay [3], in [4], in assay [5], in assay [6], in assay [7] and in assay [8] was “inactive” each time. The Potency result in [9], in assay [10], in [11], in [12], in assay [13] and in assay [14] was “inactive” each time. The Potency result in [15], in assay [16], in assay [17], in [18], in assay [19] and in [20] was “inactive” throughout.
For the compound `CC(C)(CO)COC(=O)C(C)(C)CO`, the Potency result in [1], in assay [2], in assay [3], in [4], in [5] and in [6] was “inactive” each time. Further, the Potency entry in [7], in assay [8], in assay [9], in assay [10], in assay [11] and in [12] was “inactive” throughout. The Potency result in assay [13], in [14], in assay [15], in [16], in [17] and in assay [18] was “inactive” throughout. Moreover, the Potency result in assay [19] and in assay [20] was “inactive” throughout.
Take `CC(=O)OCCOC(C)=O`: the Potency entry in assay [1], in [2], in assay [3], in assay [4], in assay [5] and in [6] was “inactive” throughout. For the same compound, the Potency result in [7], in assay [8], in assay [9], in assay [10], in [11] and in [12] was “inactive” throughout. Besides, the Potency result in assay [13], in assay [14], in [15], in [16], in assay [17] and in [18] was “inactive” throughout. Moreover, the Potency result in [19] and in assay [20] was “inactive” throughout.
`CC(C)(C)c1cccc(C(C)(C)C)c1O`: the Potency entry in assay [1], in assay [2], in assay [3], in [4], in [5] and in assay [6] was “inactive” throughout. The Potency result in assay [7], in [8], in [9], in assay [10], in assay [11] and in assay [12] was “inactive” each time. Moreover, the Potency result in assay [13], in assay [15], in assay [16], in assay [17], in assay [18] and in assay [19] was “inactive” throughout. Moreover, the Potency entry in [20] was “inactive”. Further, the Potency in assay [14] is 231 nM (active) and inactive.
As to `Cc1ccc(N)c(S(=O)(=O)O)c1`, the Potency entry in [1], in assay [2], in [3], in assay [4], in assay [5] and in assay [6] was “inactive” in each case. Further, the Potency entry in assay [7], in assay [8], in [9], in [10], in assay [11] and in assay [12] was “inactive” in each case. Moreover, the Potency entry in assay [13], in assay [14], in [15], in [16], in [17] and in assay [18] was “inactive” each time. The Potency entry in [19] and in assay [20] was “inactive” each time.
Regarding `CC(C)CC(=O)CC(C)C`, the Potency entry in assay [1], in assay [2], in [3], in [4], in assay [5] and in assay [6] was “inactive” throughout. The Potency entry in [7], in assay [8], in assay [9], in [10], in [11] and in assay [12] was “inactive” in each case. Also, the Potency result in assay [13], in assay [14], in [15], in assay [16], in assay [17] and in assay [18] was “inactive” each time. Further, the Potency entry in [19] and in assay [20] was “inactive” each time.
